Measured values as given in ChEMBL document CHEMBL1157539, “Thousands of chemical starting points for antimalarial lead identification” (Nature, 2010).
“And” between values parts separate entries of the source, which are not always exact repeats. Equal entries are not always repeated.

What follows are compounds tested on Plasmodium falciparum (assay: GSK_TCMDC: Inhibition of Plasmodium falciparum 3D7 in whole red blood cells, using parasite LDH activity as an index of growth. Test compounds present at 2uM).
Type: functional
`O=C(NC1CCC(CN2CCC(c3c[nH]c4ccccc34)CC2)CC1)c1cc(-c2ccccc2)c(C(F)(F)F)s1` (centres undefined) showed an Inhibition of 100%.
`CN(C)CCCOc1ccc(CN2CCC(c3c[nH]c4ccc(NCC5CCCCC5)cc34)CC2)cc1.O=C(O)C(F)(F)F` showed an Inhibition of 99%.
Work on `Cc1cccc2c(C3CCN(CC4CCC(NC(=O)/C=C/c5ccc(Cl)c(Cl)c5)CC4)CC3)c[nH]c12` (centres undefined) yielded an Inhibition of 92%.
With `CCCc1c(C(=O)NC2CCC(CN3CCC(c4c[nH]c5ccccc45)CC3)CC2)cnn1-c1ccccc1` (centres undefined) the Inhibition was 92%.
Compound `COC(=O)c1ccc(C[C@@H](C)NC[C@H](O)c2cccc(C(F)(F)F)c2)cc1.Cl` has an Inhibition of 97%.
For `CC(C)CNCc1ccc(-c2cccc(CN(C(=O)CCC3CCCC3)C3CCN(Cc4ccccc4)CC3)c2)cc1.O=C(O)C(F)(F)F`, the Inhibition was 100%.
Compound `CCOC(=O)c1c(C)n(C2CCCCC2)c2cc(Br)c(O)cc12` has an Inhibition of 98%.
`COc1cc(C=CC(=O)N2CCC(CN3CCC(c4c[nH]c5ccccc45)CC3)CC2)cc(OC)c1` gave an Inhibition of 95%.
`CCCCCCCc1cc(O)c2c3c(c(=O)oc2c1)CN(C)CC3` showed an Inhibition of 97%.
Work on `Cc1nc2ccccc2n1C1CC2CCC(C1)N2Cc1nccn1-c1ccccc1.O=C(O)C(F)(F)F` (centres undefined) yielded an Inhibition of 94%.
For `Cc1c(C)c2c(c(C)c1O)CC[C@@](C)(C(=O)NC1CCC(CN3CCC(c4c[nH]c5ccccc45)CC3)CC1)O2` (some centres undefined), the Inhibition was 92%.
`O=C(NC1CCN(CCc2c[nH]c3ccc(F)cc23)CC1)c1ncc(-c2ccccc2)[nH]1.O=C(O)C(F)(F)F` was tested, and the Inhibition was 100%.
`CC(C)CNCc1ccc(-c2cccc(CN(C(=O)Nc3ccccc3)C3CCN(Cc4ccccc4)CC3)c2)cc1.O=C(O)C(F)(F)F` was tested, and the Inhibition was 100%.
For `O=C(/C=C/c1ccc(Cl)c(Cl)c1)N1CCC(CN2CCC(c3c(-c4ccccc4)[nH]c4ccccc34)CC2)CC1`, the Inhibition was 100%.
Compound `CCCCCCc1cc(O)c2c3c(c(=O)oc2c1)CCN(C)C3` has an Inhibition of 99%.
With `COc1ccc(C2CNCc3c2cc(OC)c(OC)c3Cl)cc1.Cl` (centres undefined) the Inhibition was 98%.
For `O=C(C=C1c2ccccc2-c2ccccc21)NC1CCC(CN2CCC(c3c[nH]c4ccccc34)CC2)CC1` (centres undefined), the Inhibition was 99% and 100%.
In the case of `CC(=O)Nc1ccc(CN2CCC(N(C)c3cc(NC(=O)c4ccc(F)cc4)ccn3)CC2)cc1.O=C(O)C(F)(F)F`, the Inhibition is reported as 95%.
`CC[C@H]1CN2CC[C@@H]1C[C@H]2[C@H](O)c1cc(N2CCC(N3CCCCC3)CC2)nc2ccc(OC)cc12` gave an Inhibition of 99%.
For `Cc1c(C)c2c(c(C)c1O)CC[C@](C)(C(=O)NC1CCC(CN3CCC(c4c[nH]c5ccccc45)CC3)CC1)O2` (some centres undefined), the Inhibition was 96% and 85%.
With `CNC(=O)c1ccc2[nH]cc(C3CCN(CC4CCC(NC(=O)/C=C/c5ccccc5Cl)CC4)CC3)c2c1` (centres undefined) the Inhibition was 100%.
`Clc1ccc2nccc(N3CCC(CN4CCC(c5c[nH]c6ccccc56)CC4)CC3)c2c1.O=C(O)C(F)(F)F` gave an Inhibition of 100%.
`O=C(Nc1ccc(Oc2ccccc2)cc1)N1CCC(CN2CCC(c3c[nH]c4ccccc34)CC2)CC1` showed an Inhibition of 100%.
In the case of `CCN(CC)CCN1C(=O)C(O)(c2ccccc2Cl)c2c1cc(C#N)cc2C(F)(F)F` (centres undefined), the Inhibition is reported as 88%.
`CC(=O)Nc1ccc(CN2CCC(N(C)c3cc(NC(=O)c4cccc(F)c4)ccn3)CC2)cc1.O=C(O)C(F)(F)F` gave an Inhibition of 85%.
With `Br.Cc1ccccc1C1=CCN(CCCN2c3ccccc3Sc3ccc(Cl)cc32)CC1` the Inhibition was 90%.
`O=C(Cc1c(-c2ccccc2)[nH]c2ccccc12)NC1CCC(CN2CCC(c3c[nH]c4ccccc34)CC2)CC1` (centres undefined) was tested, and the Inhibition was 100%.
With `COCCNCc1ccc(-c2ccc(CN(C(=O)NC3CCCCC3)C3CCN(Cc4ccccc4)CC3)cc2)cc1.O=C(O)C(F)(F)F` the Inhibition was 94%.
In the case of `CN1CC=C(c2c[nH]c3ccc(Sc4ccccc4)cc23)CC1.O=C(O)/C=C/C(=O)O`, the Inhibition is reported as 98%.
With `CC[C@H]1CN2CC[C@H]1C[C@H]2[C@H](O)c1cc(-c2ccccc2C)nc2ccc(OC)cc12.Cl` the Inhibition was 100%.
`O=C(NC1CCN(CC2(c3ccc(Cl)cc3)CCC2)CC1)c1cc[nH]n1` showed an Inhibition of 96%.
`CC[C@H]1CN2CC[C@H]1C[C@@H]2[C@@H](O)c1ccnc2ccccc12` was tested, and the Inhibition was 98%.
`O=C(Nc1ccc(Oc2ccccc2)cc1)NC1CCC(CN2CCC(c3c[nH]c4ccccc34)CC2)CC1` (centres undefined) gave an Inhibition of 100%.
With `CC[C@H]1CN2CC[C@H]1C[C@H]2[C@H](O)c1cc(-c2ccc3ccccc3c2)nc2ccc(OC)cc12.Cl` the Inhibition was 99%.
For `O=C(/C=C/c1ccsc1)NC1CCC(CN2CCC(c3c[nH]c4ccccc34)CC2)CC1` (centres undefined), the Inhibition was 82%.
For `Cc1[nH]c2ccccc2c1C1=CCN(CCCCC2(C)C(=O)Nc3cccc(F)c32)CC1` (centres undefined), the Inhibition was 95%.
`COc1ccc(C[C@H]2NC[C@H](O)[C@H]2OC(C)=O)cc1` [ANISOMYCIN] showed an Inhibition of 100%.
With `CCCCCC(C)C(C)c1cc(O)c2c(c1)OC1(C(C)C)CC(O)C(C)C2C1` (centres undefined) the Inhibition was 93%.
`CC[C@H]1CN2CC[C@H]1C[C@H]2[C@H](O)c1cc(-c2cccc(Cl)c2)nc2ccc(OC)cc12.Cl` gave an Inhibition of 98%.
